Test results: PubChem BioAssay (Tox21)
Several values for one entry are separate records, joined by “and”; a condition that tells them apart may be missing. Equal entries are not always repeated. Results filed as inconclusive are left out. A call without a number means that no potency is given here. Some compounds were tested as several samples or in several runs, with calls that do not always agree. Activity calls are given as the source filed them. Unless noted, the call rests on the fitted dose curve; in most records, active means well fitted curve in the direction sought with a large enough effect in the repeat runs; inconclusive means weak or mixed curves; inactive means no such curve, though single readings can be large; an effect the other way counts as inactive or inconclusive.

Columns and labels:
[1] = qHTS assay to identify small molecule antagonists of the glucocorticoid receptor (GR) signaling pathway - cell viability counter screen (AID 720693); further: nearly all actives have a fitted effect of over 55% in size
[2] = qHTS assay for identifying genotoxic compounds that show differential cytotoxicity against isogenic chicken DT40 cell lines with known DNA damage response pathways - wild type cell line (AID 743012); further: nearly all actives have a fitted effect of over 60% in size; further: potency means the concentration at half of the fitted maximal effect
Summary of the method: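 Quantitative HTS on parental DT40 cells: 40 h compound treatment at 37 C/5% CO2, with viability then determined by CellTiter-Glo luminescence. Values serve as the DNA repair-proficient reference for differential cytotoxicity.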

[3] = qHTS assay for identifying genotoxic compounds that show differential cytotoxicity against isogenic chicken DT40 cell lines with known DNA damage response pathways - Rev3 mutant cell line (AID 743014); further: nearly all actives have a fitted effect of over 55% in size; further: potency means the concentration at half of the fitted maximal effect
[4] = qHTS assay for identifying genotoxic compounds that show differential cytotoxicity against isogenic chicken DT40 cell lines with known DNA damage response pathways - Rad54/Ku70 mutant cell line (AID 743015); further: nearly all actives have a fitted effect of over 60% in size; further: potency means the concentration at half of the fitted maximal effect
[5] = qHTS assay to identify small molecule antagonists of the androgen receptor (AR) signaling pathway - cell viability counter screen (AID 743033; further: nearly all actives have a fitted effect of over 45% in size)
[6] = qHTS assay to identify small molecule antagonists of the androgen receptor (AR) signaling pathway using the MDA cell line - cell viability counter screen (AID 743041; further: nearly all actives have a fitted effect of over 45% in size)
Summary of the method: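 Same-well cytotoxicity was assessed by CellTiter-Fluor in MDA-kb2 AR-luc cells after 16 h of compound treatment under R1881 agonism.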

[7] = qHTS assay to identify small molecule antagonists of the thyroid receptor (TR) signaling pathway - cell viability counter screen (AID 743064); further: nearly all actives have a fitted effect of over 50% in size; further: potency means the concentration at half of the fitted maximal effect
Summary of the method: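 Fluorescence from CellTiter-Fluor, added after 23.5 h exposure at 37 °C, reported viability of GH3.TRE-Luc cells co-treated with compound and 1 nM T3. Measured in the same wells as the luciferase TR readout.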

[8] = qHTS assay to identify small molecule antagonists of the thyroid receptor (TR) signaling pathway (AID 743065); further: nearly all actives have a fitted effect of over 55% in size; further: potency means the concentration at half of the fitted maximal effect
Summary of the method: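 GH3.TRE-Luc rat pituitary cells (two TREs driving luciferase) were dosed with compound, then stimulated with 1 nM T3 (final) for 23.5 h at 37 C. ONE-Glo luminescence was the read-out, with CellTiter-Fluor fluorescence as the cytotoxicity counter-screen.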

[9] = tested on: thyroid hormone receptor (rat, GH3 cells); test: qHTS assay to identify small molecule agonists of the thyroid receptor (TR) signaling pathway (AID 743066; calls by dose curve)
[10] = molecular target: Estrogen receptor (Homo sapiens) (UniProt P03372); test: qHTS assay to identify small molecule antagonists of the estrogen receptor alpha (ER-alpha) signaling pathway (AID 743069; active means well fitted curve in the direction sought with a large enough effect in the signal ratio in the repeat runs, not every such curve was filed as active; the % refers to the signal ratio; further: potency means the concentration at half of the fitted maximal effect)
Estrogen receptor (Homo sapiens), sequence (P03372 whole entry, looked up): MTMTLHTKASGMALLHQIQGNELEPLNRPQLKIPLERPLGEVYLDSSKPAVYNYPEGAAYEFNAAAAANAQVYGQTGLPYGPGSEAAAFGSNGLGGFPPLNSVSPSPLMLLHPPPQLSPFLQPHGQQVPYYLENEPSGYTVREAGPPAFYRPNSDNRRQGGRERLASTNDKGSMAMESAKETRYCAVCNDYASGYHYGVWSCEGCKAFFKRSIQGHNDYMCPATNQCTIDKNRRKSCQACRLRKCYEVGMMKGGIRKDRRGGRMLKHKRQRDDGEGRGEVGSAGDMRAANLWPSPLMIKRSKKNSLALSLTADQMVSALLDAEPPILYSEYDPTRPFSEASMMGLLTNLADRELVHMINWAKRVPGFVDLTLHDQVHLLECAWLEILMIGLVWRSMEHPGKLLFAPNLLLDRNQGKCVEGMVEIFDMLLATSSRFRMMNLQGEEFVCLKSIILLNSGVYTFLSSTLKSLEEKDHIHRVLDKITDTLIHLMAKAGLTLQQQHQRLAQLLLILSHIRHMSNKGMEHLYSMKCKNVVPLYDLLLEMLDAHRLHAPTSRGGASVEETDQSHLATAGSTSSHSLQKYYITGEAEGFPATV
Summary of the method: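 Reporter cells (ER-alpha-bla, HEK293 background) are conditioned overnight in stripped-serum medium (2% charcoal-stripped FBS). Compound and 17beta-estradiol exposure runs 18 hr at 37C, 5% CO2.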

[11] = qHTS assay to identify small molecule antagonists of the estrogen receptor alpha (ER-alpha) signaling pathway - cell viability counter screen (AID 743074; calls by dose curve;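 further: HEK293 cells carrying ER-alpha-UAS-bla reporter stimulated with 17beta-estradiol; nearly all actives have a fitted effect of over 45% in size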)
[12] = molecular target: Estrogen receptor (Homo sapiens) (UniProt P03372); test: qHTS assay to identify small molecule agonists of the estrogen receptor alpha (ER-alpha) signaling pathway (AID 743075; calls by dose curve;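 further: HEK293 GripTite cells with ER-alpha and UAS-driven beta-lactamase reporter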)
[13] = molecular target: Estrogen receptor (Homo sapiens) (UniProt P03372); test: qHTS assay to identify small molecule agonists of the estrogen receptor alpha (ER-alpha) signaling pathway using the BG1 cell line (AID 743079); further: nearly all actives have a fitted effect of over 20% in size; further: potency means the concentration at half of the fitted maximal effect
[14] = qHTS assay to identify small molecule antagonists of the estrogen receptor alpha (ER-alpha) signaling pathway using the BG1 cell line (AID 743080; calls by dose curve;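 further: BG1 cells stimulated with 17beta-estradiol alongside compound; nearly all actives have a fitted effect of over 25% in size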; further: potency means the concentration at half of the fitted maximal effect)
Summary of the method: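 After 5 days in phenol-red-free 10% charcoal-stripped FBS medium, BG1-Luc-4E2 cells were seeded, left 24 h at 37 C, co-treated with compounds and 17beta-estradiol for 21.5 h, then assayed for viability and luciferase.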

[15] = qHTS assay to identify small molecule antagonists of the estrogen receptor alpha (ER-alpha) signaling pathway using the BG1 cell line - cell viability counter screen (AID 743081);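 further: compound given together with 17beta-estradiol as the ER stimulus; series mostly up to about 70 µM; nearly all actives have a fitted effect of over 45% in size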
Aromatase (Homo sapiens) = Aromatase (Homo sapiens) (UniProt P11511); test: qHTS assay to identify aromatase inhibitors (AID 743083); further: series mostly up to about 70 µM; nearly all actives have a fitted effect of over 55% in size
Aromatase (Homo sapiens), sequence (P11511 whole entry, looked up): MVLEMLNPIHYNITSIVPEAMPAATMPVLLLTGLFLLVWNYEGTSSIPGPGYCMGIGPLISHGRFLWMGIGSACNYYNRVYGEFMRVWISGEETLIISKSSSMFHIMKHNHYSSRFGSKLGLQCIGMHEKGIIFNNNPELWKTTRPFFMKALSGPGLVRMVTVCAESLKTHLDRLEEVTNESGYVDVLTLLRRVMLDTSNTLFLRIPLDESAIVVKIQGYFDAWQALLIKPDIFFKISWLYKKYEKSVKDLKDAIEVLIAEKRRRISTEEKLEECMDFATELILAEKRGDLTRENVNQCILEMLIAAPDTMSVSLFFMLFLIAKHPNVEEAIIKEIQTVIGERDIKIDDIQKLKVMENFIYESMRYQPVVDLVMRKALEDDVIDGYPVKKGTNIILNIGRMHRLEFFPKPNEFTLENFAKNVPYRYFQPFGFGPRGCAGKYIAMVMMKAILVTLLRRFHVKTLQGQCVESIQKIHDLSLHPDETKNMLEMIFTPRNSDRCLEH

[16] = molecular target: Androgen receptor (Homo sapiens) (UniProt P10275); test: qHTS assay to identify small molecule antagonists of the androgen receptor (AR) signaling pathway (AID 743035; active means well fitted inhibition curve with a large enough effect in the signal ratio in the repeat runs, not every such curve was filed as active; the % refers to the signal ratio; further: potency means the concentration at half of the fitted maximal effect)
Androgen receptor (Homo sapiens), sequence (P10275 whole entry, looked up): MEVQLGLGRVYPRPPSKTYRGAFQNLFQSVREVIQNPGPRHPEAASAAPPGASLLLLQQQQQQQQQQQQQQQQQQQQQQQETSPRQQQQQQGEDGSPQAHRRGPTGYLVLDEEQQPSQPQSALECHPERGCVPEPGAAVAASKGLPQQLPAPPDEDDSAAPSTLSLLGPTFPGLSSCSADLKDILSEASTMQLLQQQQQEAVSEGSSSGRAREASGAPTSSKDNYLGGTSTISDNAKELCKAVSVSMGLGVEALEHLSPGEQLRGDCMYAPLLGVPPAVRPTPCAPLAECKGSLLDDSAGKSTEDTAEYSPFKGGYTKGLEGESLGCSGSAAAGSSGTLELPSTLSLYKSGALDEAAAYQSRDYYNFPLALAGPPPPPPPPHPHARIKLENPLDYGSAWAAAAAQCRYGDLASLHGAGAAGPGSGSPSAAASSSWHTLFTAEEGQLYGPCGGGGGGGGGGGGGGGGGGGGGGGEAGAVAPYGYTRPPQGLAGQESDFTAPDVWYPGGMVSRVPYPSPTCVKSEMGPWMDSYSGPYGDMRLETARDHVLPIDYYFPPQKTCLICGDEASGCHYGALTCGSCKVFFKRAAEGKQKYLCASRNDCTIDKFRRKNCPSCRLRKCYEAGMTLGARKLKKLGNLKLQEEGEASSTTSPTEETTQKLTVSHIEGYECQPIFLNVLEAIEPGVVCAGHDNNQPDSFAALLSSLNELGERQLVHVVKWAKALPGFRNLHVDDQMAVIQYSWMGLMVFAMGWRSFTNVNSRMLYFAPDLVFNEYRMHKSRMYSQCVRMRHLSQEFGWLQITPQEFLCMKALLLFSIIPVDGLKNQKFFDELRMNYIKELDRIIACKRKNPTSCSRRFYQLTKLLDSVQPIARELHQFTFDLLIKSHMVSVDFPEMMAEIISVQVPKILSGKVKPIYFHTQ
Summary of the method: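 Cell line: GeneBLAzer AR-UAS-bla GripTite (HEK293). Stimulus: R1881 added after compound. Exposure: 16 h, 37C, 5% CO2. Readout: LiveBLAzer B/G FRET fluorescence after 2 h at room temperature.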

[17] = molecular target: Androgen receptor (Homo sapiens) (UniProt P10275); test: qHTS assay to identify small molecule agonists of the androgen receptor (AR) signaling pathway (AID 743036; active means well fitted activation curve with a large enough effect in the signal ratio in the repeat runs, with a control signal flat, not every such curve was filed as active; the % refers to the signal ratio)
Summary of the method: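 Fluorescence from a beta-lactamase FRET substrate served as read-out in AR-UAS-bla GripTite HEK293 cells. Cells were treated with DMSO-dissolved compounds for 16 h at 37C, then with LiveBLAzer B/G substrate for 2 h at room temperature.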

[18] = molecular target: Androgen receptor (Homo sapiens) (UniProt P10275); test: qHTS assay to identify small molecule antagonists of the androgen receptor (AR) signaling pathway using the MDA cell line (AID 743042; further: nearly all actives have a fitted effect of over 55% in size)
Summary of the method: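 MDA-kb2 breast carcinoma cells carrying MMTV-luciferase (AR/GR responsive) were co-treated with compounds and the agonist R1881 for 16 h at 37C. Inhibition read as ONE-Glo luminescence; CellTiter-Fluor fluorescence measured in parallel for cytotoxicity.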

[19] = molecular target: Androgen receptor (Homo sapiens) (UniProt P10275); test: qHTS assay to identify small molecule agonists of the androgen receptor (AR) signaling pathway using the MDA cell line (AID 743040; further: nearly all actives have a fitted effect of over 20% in size)
Summary of the method: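 Human breast carcinoma MDA-kb2 reporter cells (MMTV-luc, AR/GR elements) were treated for 16 h at 37C in 0% CO2 following a 5 h settling period. Signal was quantified by ONE-Glo luminescence.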

SMILES | Potency [1] | Potency [2] | Potency [3] | Potency [4] | outcome [5] | Potency [6] | Potency [7] | Potency [8] | outcome [9] | Potency [10] | outcome [11] | Potency [12] | Potency [13] | Potency [14] | Potency [15] | Potency (Aromatase (Homo sapiens)) | Potency [16] | outcome [17] | Potency [18] | Potency [19]
NC(=O)N1c2ccccc2C=Cc2ccccc21 | inactive | inactive and 30.6 µM (active) | inactive and 30.6 µM (active) | inactive and 54.5 µM (active) | inactive | inactive | inactive | inactive | inactive | inactive | inactive | inactive | inactive | inactive | inactive | inactive | – | – | – | –
COc1cc(O)c(C(=O)c2ccccc2)cc1S(=O)(=O)O | inactive | inactive | inactive | inactive | inactive | inactive | inactive | inactive | inactive | inactive | inactive | inactive | inactive | inactive | inactive | inactive | inactive | inactive | inactive | –
Cc1cccc2ccccc12 | inactive | inactive | inactive | inactive | inactive | inactive | inactive | inactive | inactive | inactive | inactive | inactive | inactive | inactive | inactive | inactive | – | – | – | –
CCCCCCCCOc1ccc(C(=O)c2ccccc2)c(O)c1 | inactive | inactive | inactive and 61.1 µM (active) | inactive and 68.6 µM (active) | inactive | inactive | inactive | inactive | inactive | inactive | inactive | inactive | inactive | 12.3 µM (active) and 12.2 µM (active) | inactive | inactive | – | – | – | –
CC(=O)Oc1ccccc1C(=O)O | inactive | inactive | inactive | inactive | inactive | inactive | inactive | – | – | inactive | inactive | inactive | inactive | inactive | inactive | inactive | inactive | inactive | inactive | inactive
COC(=O)c1ccc(C=O)cc1 | inactive | inactive | inactive | inactive | inactive | inactive | inactive | inactive | inactive | inactive | inactive | inactive | inactive | inactive | inactive | inactive | – | – | – | –
CCN1CCCC1=O | inactive | inactive | inactive | inactive | inactive | inactive | inactive | inactive | inactive | inactive | inactive | inactive | inactive | inactive | inactive | inactive | – | – | – | –
COCCOCCOC | inactive | inactive | inactive | inactive | inactive | inactive | inactive | – | inactive | inactive | inactive | inactive | inactive | inactive | inactive | inactive | inactive | inactive | inactive | inactive
CC(C)=CCC/C(C)=C/CO | inactive | inactive | inactive | inactive | inactive | inactive | inactive | inactive | inactive | – | inactive | – | – | – | inactive | – | – | inactive | – | –
CC(=O)c1ccc(S(=O)(=O)NC(=O)NC2CCCCC2)cc1 | inactive | inactive | inactive | inactive | inactive | inactive | inactive | – | inactive | inactive | inactive | inactive | inactive | inactive | inactive | inactive | inactive | inactive | inactive | inactive
O=c1c(-c2ccc(O)cc2)coc2cc(O)cc(O)c12 | inactive | 11.9 µM (active) and 30.6 µM (active) | 21.1 µM (active) and 53.5 µM (active) and 48.6 µM (active) | 11.9 µM (active) and 47.7 µM (active) and 27.3 µM (active) | inactive | inactive | 21.1 µM (active) and 47.7 µM (active) | 11.9 µM (active) and 47.7 µM (active) and 21.7 µM (active) | inactive | – | inactive | – | – | – | inactive | inactive | – | – | inactive | inactive
COc1cc2c(c(OC)c1OC)-c1ccc(OC)c(=O)cc1[C@@H](NC(C)=O)CC2 | inactive | 66.8 nM (active) and 13.5 nM (active) and 7.7 nM (active) | 66.8 nM (active) and 12 nM (active) and 7.7 nM (active) | 84.1 nM (active) and 10.7 nM (active) and 7.7 nM (active) | inactive | inactive | 1.19 µM (active) and 172 nM (active) | 531 nM (active) and 135 nM (active) and 96.9 nM (active) | inactive | 15.3 nM [inhibitor] (active) and inactive | inactive | inactive | inactive | 119 nM (active) and 42.7 nM (active) and 86.3 nM (active) | inactive | inactive | 60.1 nM (active) | – | inactive | inactive
CCCCCCCCCCCCCC(=O)OC(C)C | inactive | inactive | inactive | inactive | inactive | inactive | inactive | – | inactive | inactive | inactive | inactive | 29.8 µM (active) and inactive | inactive | inactive | inactive | inactive | inactive | inactive | inactive
CC(O)COc1ccccc1 (stereo not given) | inactive | inactive | inactive | inactive | inactive | inactive | inactive | inactive | inactive | – | inactive | – | – | – | inactive | inactive | inactive | inactive | inactive | inactive
